Compounds without any hit were thinned out: in the full panel of roughly 83,000, 20% have a hit.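 Values shown are percent growth following 48 h exposure of cells in 96-well plates to a single concentration of compound; below 10 was considered active.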 A number with no mark means an inactive call. Activity calls are given as the source filed them.
Tested on: HL-60(TB) leukemia
Assay: NCI-60 one-dose screen, 48 h (100 = growth as untreated, 0 = no growth, -100 = all killed)
Details: 10 µM unless noted

Row | Compound | growth
1 | CC(=[N-])N1CCC[C@@H](Nc2c3ccccc3nc3ccccc23)C1.[Cl][Pt].[NH-]CCC[NH-] | 17%
2 | CC1C(=O)c2ccccc2CC1C(=O)O (stereo not drawn) | 99.7%
3 | CN1CCN(Cc2ccc(NC(=O)c3cncc(C#Cc4cnc(N)cc4C#N)c3)cc2C(F)(F)F)CC1 | 4.46% (active)
4 | O=C(/C=C\c1ccco1)/C=C/c1ccco1 | 106%
5 | COc1ccc(C(=O)C2CC2c2ccc(Cl)cc2)cc1 (stereo not drawn) | 14.1%
6 | CC1O[C@@H]2C[C@@](O)([C@H]1O)n1c3ccccc3c3c4c(c5c6ccccc6n2c5c31)C(=O)NC4=O (stereo partly drawn) | 66.6%
7 | O=Cc1c(OCc2cnnn2CC(=O)Nc2ccc(Br)cc2)ccc2ccccc12 | 105%
8 | CCCCCCCC/C=C\CCCCCCCCOc1ccccc1CC(=O)NCC[N+]1(C)CCCC1 | 2.25% (active)
